The source made the active and inactive calls. How the source made its calls: active means hit-call score of the fitted dose curve at least 0.9, where 1 is the maximum; inactive means score below 0.9.

The nature of experiment [1]: ATG_E_Box_CIS: Attagene CIS-FACTORIAL HepG2 Assay for human Enhancer Box (E-box) (AID 2282936). The note with it: HepG2 E-box cis-reporter transcription, actives raise or lower the signal. A digest of the protocol: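 Endogenous transcription factor activity was sensed in human HepG2 liver cells through transfected cis-promoter reporter units. After 24 h of dosing, total RNA was reverse-transcribed and reporter cDNA resolved by capillary electrophoresis.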

Experiment [2] in a line: ATG_M_61_CIS: Attagene CIS-FACTORIAL HepG2 Assay for M61 Transcription Factor (Internal Marker) (AID 2282937). The note with it: HepG2 Attagene CIS-FACTORIAL M61 internal marker reporter; actives raise or lower the signal. The method, boiled down: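 Using transiently transfected HepG2 liver cells, reporter transcript levels were assessed 24 h post-dosing by RT-PCR and capillary electrophoresis. Changes in either direction were fitted relative to DMSO controls.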

Experiment [3] in a line: ATG_EGR_CIS: Attagene CIS-FACTORIAL HepG2 Assay for human Early Growth Response 1 (EGR1) (AID 2282938). The conditions noted are these: HepG2 Attagene CIS-FACTORIAL EGR reporter mRNA; actives raise or lower the signal. The method, boiled down:
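Fluorescent capillary-electrophoresis signal of reporter cDNA fragments serves as read-out. HepG2 cells bear transiently transfected cis-promoter reporter units and are exposed 24 h; gain- or loss-of-signal is fitted against DMSO.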

The nature of experiment [4]: ATG_M_19_CIS: Attagene CIS-FACTORIAL HepG2 Assay for M19 Transcription Factor (Internal Marker) (AID 2282939). The conditions noted are these: HepG2 Attagene CIS-FACTORIAL M19 internal marker reporter; actives raise or lower the signal. The method, boiled down:
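HepG2 cells transiently transfected with cis-regulated multiple reporter transcription units were dosed for 24 h; reporter mRNA was quantified by RT-PCR, 6-FAM primer-extension labelling, HpaI digestion and capillary electrophoresis, with bidirectional fitting against DMSO baseline.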

A short description of experiment [5]: ATG_ERE_CIS: Attagene CIS-FACTORIAL HepG2 Assay for Estrogen Response Element (ERE) (AID 2282940). The conditions noted are these: HepG2 ERE cis-reporter, Attagene RNA transcript; actives raise or lower the signal. The method, boiled down:
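HepG2 cells transiently transfected with cis-promoter-driven multiplexed reporter transcription units report endogenous TF activity. After 24 h compound exposure, reporter mRNA is quantified by RT-PCR with capillary electrophoresis fluorescence; bidirectional fitting versus DMSO baseline.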

Experiment [6] is described as follows: ATG_Ets_CIS: Attagene CIS-FACTORIAL HepG2 Assay for human Erythroblast Transformation Specific (ETS) (AID 2282941). The conditions noted are these: HepG2 ETS cis-reporter transcription; AC50: actives raise or lower the signal unless noted; outcome: actives raise or lower the signal unless noted. The method, boiled down:
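Cis-regulated reporter mRNA induction in HepG2 (transient transfection), 24 h exposure, RT-PCR plus capillary electrophoresis detection; DMSO serves as negative control and baseline.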

The target in experiment [7] is Hepatocyte nuclear factor 3-beta (Homo sapiens) (UniProt Q9Y261). As to the kind of experiment: ATG_FoxA2_CIS: Attagene CIS-FACTORIAL HepG2 Assay for human Forkhead box A2 (FOXA2) (AID 2282942). The note with it: HepG2 cis-reporter transcription factor activity, 24 h; actives raise or lower the signal. A digest of the protocol: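 Fluorescence signal of reporter cDNA fragments, separated by capillary electrophoresis, reflects endogenous transcription factor activity in transfected HepG2 after 24 h. Both increases and decreases fitted against DMSO.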
Sequence of Hepatocyte nuclear factor 3-beta (Homo sapiens) (Q9Y261 whole entry, looked up, the tested form may be a part): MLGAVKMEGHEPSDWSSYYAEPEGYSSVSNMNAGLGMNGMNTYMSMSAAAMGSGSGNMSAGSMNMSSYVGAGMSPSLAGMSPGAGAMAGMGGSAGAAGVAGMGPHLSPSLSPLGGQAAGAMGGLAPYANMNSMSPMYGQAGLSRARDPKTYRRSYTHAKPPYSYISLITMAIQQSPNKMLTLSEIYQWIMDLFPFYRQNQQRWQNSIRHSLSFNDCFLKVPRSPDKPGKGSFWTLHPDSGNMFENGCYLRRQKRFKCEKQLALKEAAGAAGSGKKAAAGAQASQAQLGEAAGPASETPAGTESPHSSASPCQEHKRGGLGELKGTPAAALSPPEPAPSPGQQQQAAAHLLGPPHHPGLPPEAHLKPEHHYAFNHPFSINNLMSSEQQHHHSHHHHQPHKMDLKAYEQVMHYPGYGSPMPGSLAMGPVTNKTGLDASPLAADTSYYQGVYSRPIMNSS

The nature of experiment [8]: ATG_FoxO_CIS: Attagene CIS-FACTORIAL HepG2 Assay for human Forkhead box O (FoxO) (AID 2282943). The note with it: HepG2 Attagene cis-reporter, FoxO element, mRNA; actives raise or lower the signal. A digest of the protocol:
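Values reflect reporter mRNA induction or loss in HepG2 cells 24 h post-dosing, fitted bidirectionally with DMSO as negative control and baseline. Detection used RT-PCR and fluorescence capillary electrophoresis.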

Experiment [9] in a line: ATG_GATA_CIS: Attagene CIS-FACTORIAL HepG2 Assay for human GATA Binding Protein (AID 2282944). The note with it: HepG2 GATA cis-element reporter, Attagene multiplex mRNA; actives raise or lower the signal. A digest of the protocol:
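HepG2 cells transiently transfected with multiplexed cis-element reporter units reflecting endogenous transcription factor activity; reporter mRNA measured after 24 h dosing by RT-PCR, 6-FAM labeling, HpaI digestion and capillary electrophoresis. Bidirectional fitting versus DMSO baseline.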

A short description of experiment [10]: ATG_GLI_CIS: Attagene CIS-FACTORIAL HepG2 Assay for human Zinc Finger Protein GLI1 (AID 2282945). The conditions noted are these: HepG2, Attagene cis-factorial reporter mRNA, GLI element; actives raise or lower the signal. A digest of the protocol: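 HepG2 cells transiently transfected with cis-promoter multiplexed reporter units report endogenous transcription factor activity. After 24 h chemical exposure, reporter mRNA was quantified by RT-PCR, 6-FAM labelling, HpaI digestion and capillary electrophoresis, with bidirectional fitting against DMSO.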

Experiment [11] deals with Bile acid receptor (Homo sapiens) (UniProt Q96RI1). As to the kind of experiment: ATG_IR1_CIS: Attagene CIS-FACTORIAL HepG2 Assay for human Nuclear Receptor Subfamily 1 Group H Member 4 (NR1H4), IR1 submotif (AID 2282946). The conditions noted are these: IR1 reporter transcription, actives raise or lower the signal. A digest of the protocol: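 Readout: reporter transcript levels by RT-PCR with fluorescent capillary electrophoresis, from HepG2 cells transiently transfected with multiplexed cis-regulated reporters and dosed 24 h. Gain- or loss-of-signal fitted versus DMSO negative control.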
Sequence of Bile acid receptor (Homo sapiens) (Q96RI1 whole entry, looked up): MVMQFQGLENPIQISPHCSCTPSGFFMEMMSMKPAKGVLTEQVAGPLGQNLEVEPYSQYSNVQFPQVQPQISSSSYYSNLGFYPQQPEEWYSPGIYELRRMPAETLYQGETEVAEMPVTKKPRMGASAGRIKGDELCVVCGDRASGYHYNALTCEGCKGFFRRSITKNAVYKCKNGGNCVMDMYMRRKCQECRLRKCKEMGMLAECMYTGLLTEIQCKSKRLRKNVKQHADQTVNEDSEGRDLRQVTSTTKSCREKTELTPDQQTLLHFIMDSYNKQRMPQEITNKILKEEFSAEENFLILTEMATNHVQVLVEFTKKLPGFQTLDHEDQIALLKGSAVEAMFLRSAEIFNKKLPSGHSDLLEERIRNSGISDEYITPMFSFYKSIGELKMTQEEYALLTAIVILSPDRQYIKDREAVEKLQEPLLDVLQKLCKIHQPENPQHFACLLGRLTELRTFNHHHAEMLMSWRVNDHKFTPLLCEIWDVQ

Experiment [12] can be described thus: ATG_GRE_CIS: Attagene CIS-FACTORIAL HepG2 Assay for human Glucocorticoid Response Elements (GRE) (AID 2282947). The note with it: HepG2 GRE cis-reporter, Attagene multiplex mRNA; AC50: actives raise or lower the signal unless noted; outcome: actives raise or lower the signal unless noted. The method, boiled down:
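Cells (HepG2) bearing transfected cis-promoter reporter transcription units were treated with chemical for 24 hours. Reporter mRNA was measured via RT-PCR with capillary electrophoresis, and activity was fitted in both directions relative to DMSO.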

The nature of experiment [13]: ATG_ISRE_CIS: Attagene CIS-FACTORIAL HepG2 Assay for human Interferon Regulatory Factor 1 (IRF1) binding to an Interferon-Stimulated Response Element (ISRE) (AID 2282948). The note with it: HepG2 ISRE cis-reporter (Attagene), mRNA transcription readout; actives raise or lower the signal. The method, boiled down: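 Multiplexed mRNA reporter readout in human liver HepG2 cells: cis-element-driven reporters transfected, compound added for 24 h, transcripts amplified, fluorescently labelled and sized by capillary electrophoresis; curve fitting bidirectional against DMSO.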

Experiment [14] can be described thus: ATG_M_32_CIS: Attagene CIS-FACTORIAL HepG2 Assay for M32 Transcription Factor (Internal Marker) (AID 2282949).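 Further: background control marker of the multiplexed CIS panel rather than a real target.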 The note with it: HepG2 Attagene cis-factorial M32 reporter, mRNA; actives raise or lower the signal. The method, boiled down:
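HepG2 transfectants (cis-regulated reporter transcription units) dosed 24 h. Reporter mRNA by RT-PCR plus CE, analysed as gain or loss relative to DMSO.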

The nature of experiment [15]: ATG_M_06_CIS: Attagene CIS-FACTORIAL HepG2 Assay for M06 Transcription Factor (Internal Marker) (AID 2282950). The note with it: HepG2 Attagene CIS-FACTORIAL M06 internal marker reporter; actives raise or lower the signal. A digest of the protocol: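 HepG2 cells transiently transfected with cis-regulated multiple reporter transcription units were exposed to chemical for 24 h; reporter mRNA was quantified by RT-PCR, 6-FAM primer labelling, HpaI digestion and capillary electrophoresis, fitted bidirectionally against DMSO.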

For experiment [16], the target named is Hypoxia-inducible factor 1-alpha (Homo sapiens) (UniProt Q16665). Description: ATG_HIF1a_CIS: Attagene CIS-FACTORIAL HepG2 Assay for human Hypoxia Inducible Factor 1 (HIF1A) (AID 2282951). The conditions noted are these: HepG2 Attagene cis-factorial HIF1a reporter transcription; actives raise or lower the signal. The method, boiled down: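 Endogenous-TF cis reporter readout, human HepG2 cells, 24 h incubation; mRNA detected via RT-PCR and capillary electrophoresis fluorescence; DMSO-normalised bidirectional fitting.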
Sequence of Hypoxia-inducible factor 1-alpha (Homo sapiens) (Q16665 whole entry, looked up): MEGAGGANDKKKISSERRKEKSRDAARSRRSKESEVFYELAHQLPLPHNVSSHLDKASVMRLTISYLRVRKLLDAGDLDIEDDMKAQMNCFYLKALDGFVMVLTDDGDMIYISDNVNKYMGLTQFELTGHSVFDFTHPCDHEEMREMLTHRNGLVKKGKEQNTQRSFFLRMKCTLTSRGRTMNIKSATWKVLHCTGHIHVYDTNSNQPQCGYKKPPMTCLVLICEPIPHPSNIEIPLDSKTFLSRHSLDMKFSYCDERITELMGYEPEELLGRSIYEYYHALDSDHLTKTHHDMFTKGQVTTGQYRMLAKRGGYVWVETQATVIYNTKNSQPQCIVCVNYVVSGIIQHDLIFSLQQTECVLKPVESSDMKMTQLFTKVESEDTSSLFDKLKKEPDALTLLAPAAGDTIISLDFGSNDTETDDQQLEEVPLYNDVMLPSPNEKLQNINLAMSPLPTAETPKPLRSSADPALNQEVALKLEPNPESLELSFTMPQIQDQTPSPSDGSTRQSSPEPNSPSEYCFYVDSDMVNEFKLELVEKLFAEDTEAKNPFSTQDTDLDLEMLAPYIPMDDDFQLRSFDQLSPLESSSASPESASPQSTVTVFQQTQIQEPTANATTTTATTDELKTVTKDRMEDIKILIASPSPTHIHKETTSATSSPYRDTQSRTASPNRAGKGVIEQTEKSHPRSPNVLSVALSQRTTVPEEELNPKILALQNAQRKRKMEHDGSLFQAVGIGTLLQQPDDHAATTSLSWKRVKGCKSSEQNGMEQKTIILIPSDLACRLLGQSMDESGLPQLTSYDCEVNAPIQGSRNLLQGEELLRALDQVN

Experiment [17] concerns the target Hepatocyte nuclear factor 6 (Homo sapiens) (UniProt Q9UBC0). Description: ATG_HNF6_CIS: Attagene CIS-FACTORIAL HepG2 Assay for human Hepatocyte Nuclear Factor 6 (HNF6) (AID 2282952). The conditions noted are these: HepG2 Attagene cis-factorial HNF6 reporter transcription; actives raise or lower the signal. The method, boiled down:
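Readout: fluorescent reporter-transcript fragments resolved by capillary electrophoresis after RT-PCR, reflecting endogenous factor activity in transfected HepG2. Exposure 24 h. Gain or loss of signal fitted bidirectionally against DMSO.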

Experiment [18] addresses Heat shock factor protein 1 (Homo sapiens) (UniProt Q00613). Description: ATG_HSE_CIS: Attagene CIS-FACTORIAL HepG2 Assay for human Heat Shock Transcription Factor 1 (HSE) (AID 2282953). The note with it: HepG2 HSE cis-reporter, Attagene RNA transcription; actives raise or lower the signal. The method, boiled down:
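HepG2 cells transiently transfected with multiple reporter transcription units under cis-regulatory promoter control, measuring endogenous transcription factor activity. After 24 h chemical exposure, reporter mRNA quantified by RT-PCR, fluorescent labelling, HpaI digestion and capillary electrophoresis; bidirectional fit versus DMSO.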

Experiment [19] can be described thus: ATG_MRE_CIS: Attagene CIS-FACTORIAL HepG2 Assay for human Metal Responsive Element (MRE) (AID 2282954). The note with it: HepG2 MRE cis-reporter transcription, Attagene multiplex; actives raise or lower the signal. A digest of the protocol:
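Cells were transfected with cis-promoter reporter transcription units, then dosed for 24 h. RNA was reverse-transcribed, amplified, fluorescently labelled and resolved by capillary electrophoresis, and activity was fitted in both directions relative to DMSO.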

A short description of experiment [20]: ATG_PBREM_CIS: Attagene CIS-FACTORIAL HepG2 Assay for human Phenobarbital-responsive Enhancer Module (PBREM) (AID 2282955). The note with it: HepG2 PBREM cis-reporter, Attagene multiplexed transcription; actives raise or lower the signal. The method, boiled down: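 Readout: reporter mRNA, fluorescent RT-PCR fragments separated by capillary electrophoresis. System: HepG2 transiently transfected with cis-regulated reporter units. Exposure: 24 h. Analysis: bidirectional, DMSO baseline.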

Sequence of Heat shock factor protein 1 (Homo sapiens) (Q00613 whole entry, looked up): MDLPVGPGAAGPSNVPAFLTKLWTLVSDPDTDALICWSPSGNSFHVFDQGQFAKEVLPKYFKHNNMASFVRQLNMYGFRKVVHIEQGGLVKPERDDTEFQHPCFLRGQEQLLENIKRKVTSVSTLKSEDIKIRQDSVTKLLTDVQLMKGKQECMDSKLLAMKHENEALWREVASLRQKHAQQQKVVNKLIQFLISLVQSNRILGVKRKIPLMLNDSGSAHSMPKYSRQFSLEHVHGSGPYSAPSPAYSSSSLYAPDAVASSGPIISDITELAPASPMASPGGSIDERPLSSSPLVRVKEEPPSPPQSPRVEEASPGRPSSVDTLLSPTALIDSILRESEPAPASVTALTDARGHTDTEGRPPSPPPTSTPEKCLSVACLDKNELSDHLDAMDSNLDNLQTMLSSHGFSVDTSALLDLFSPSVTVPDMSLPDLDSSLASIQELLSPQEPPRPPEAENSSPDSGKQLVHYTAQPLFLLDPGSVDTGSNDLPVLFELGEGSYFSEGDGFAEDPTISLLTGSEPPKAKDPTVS
Sequence of Hepatocyte nuclear factor 6 (Homo sapiens) (Q9UBC0 whole entry, looked up, the tested form may be a part): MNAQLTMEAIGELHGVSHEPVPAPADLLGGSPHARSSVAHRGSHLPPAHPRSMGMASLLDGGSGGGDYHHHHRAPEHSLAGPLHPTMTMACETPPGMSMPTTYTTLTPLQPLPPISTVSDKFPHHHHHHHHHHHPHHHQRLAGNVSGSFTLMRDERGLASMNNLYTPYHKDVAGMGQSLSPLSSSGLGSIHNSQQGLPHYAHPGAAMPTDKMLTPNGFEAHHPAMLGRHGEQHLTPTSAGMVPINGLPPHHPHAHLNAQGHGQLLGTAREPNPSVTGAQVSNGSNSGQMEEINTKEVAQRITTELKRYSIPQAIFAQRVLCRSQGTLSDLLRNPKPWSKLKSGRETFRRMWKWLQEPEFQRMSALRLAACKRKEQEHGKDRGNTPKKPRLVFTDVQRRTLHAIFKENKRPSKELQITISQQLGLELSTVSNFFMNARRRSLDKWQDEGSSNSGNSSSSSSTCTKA

What is called AC50 is the midpoint of the concentration-response curve, whichever way the signal moves. With `C=CC(=O)OCCC(F)(F)C(F)(F)C(F)(F)C(F)(F)C(F)(F)C(F)(F)C(F)(F)C(F)(F)F`, the result in experiment [1], in [2], in experiment [3], in [4], in experiment [6] and in [7] was inactive. For the same compound, the outcome in [8], in [9], in experiment [10], in experiment [11], in experiment [12] and in [13] was inactive. Further, the call in [14], in experiment [15], in experiment [16], in experiment [17], in [18] and in [19] was inactive. The outcome in [20] was inactive. Moreover, the AC50 in experiment [5] is 22.6 µM (active).
As to `CCc1cccc(CC)c1N(COC)C(=O)CS(=O)(=O)O`, the result in [1], in experiment [2], in [3], in experiment [4], in experiment [5] and in experiment [6] was inactive. Further, the compound was called inactive in experiment [7], in experiment [8], in experiment [9], in experiment [10], in [11] and in [12]. The outcome in experiment [13], in experiment [14], in experiment [15], in experiment [16], in experiment [17] and in experiment [18] was inactive. The outcome in [19] was inactive. Moreover, the AC50 in experiment [20] was 8.56 µM (active).
With `CCCCCCCCCCCC(=O)NCCCN(C)C`, the outcome in experiment [1], in experiment [2], in experiment [4], in [5], in experiment [6] and in experiment [7] was inactive. Further, the result in [10], in [14], in [15], in experiment [17] and in experiment [20] was inactive. The concentration at half-maximal activity (AC50) in experiment [3] is 20.3 µM (active); in experiment [8], 20.3 µM (active); in [9], 17.2 µM (active); in [11], 16.4 µM (active); in experiment [12], 14.9 µM (active); in [13], 16.9 µM (active). Besides, the AC50 in experiment [16] is 18.1 µM (active); in experiment [18] it was 17.5 µM (active); in [19], 19.8 µM (active).

Source of the values: PubChem BioAssay (EPA / NIEHS).
